RORgamma inh – ROR gamma (mouse) transcription inhibition; Drosophila S2 Gal4-RORgamma UAS-luciferase reporter, 20 h; Potency, µM (top dose mostly 53.6 µM), inactives show top-dose activity change, negative = inhibition, hits mostly inhibitors; 5.4% of 310,000 active; AID 2551; also: nearly all actives have a fitted effect of over 60% in size
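Luminescence from a UAS-regulated Photinus luciferase reporter in stably transfected Drosophila Schneider cells is measured; decreased signal marks ROR gamma inhibition. Fusion expression is induced by 700 uM copper sulfate for 20 hr.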
Gal4-VP16 FLuc – Gal4-VP16 reporter inhibition counter-screen; Drosophila S2 Gal4-VP16 UAS-luciferase, luminescence, 20 h; Potency, µM (doses to about 53.6 µM), without a hit: top-dose activity, negative = inhibition, hits mostly inhibitors; 3.5% of 310,000 active; AID 2546;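 also: Gal4-VP16 expression switched on by copper sulfate through the metallothionein promoter; nearly all actives have a fitted effect of over 50% in size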
Sfp inh – blocks B. subtilis Sfp PPTase activity. 3.5% of 310,000 active. Potency, µM, inactives show largest response in the series, negative = inhibition, usual class: inhibitors. Biochemical Sfp PPTase activity, qHTS;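 also: the enzyme is Sfp with the accession as filed and its product quenches rhodamine fluorescence; 0% = enzyme reaction without inhibitor and -100% = no enzyme wells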
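Reaction rates are the 30-min fluorescence difference (ex 525, em 598 nm) in wells containing 15 nM Sfp, 5 uM rhodamine-CoA and 12.5 uM BHQ-2-YbbR at pH 7.6 with 10 mM MgCl2.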
ALDH1A1 block – inhibitors of human aldehyde dehydrogenase 1A1; P00352; AID 1030; Potency, µM (doses to about 75.3 µM), for inactives: top-dose activity, negative = inhibition, hits mostly inhibitors; 7.3% of 220,000 active; Purified ALDH1A1, NADH fluorescence, propionaldehyde substrate; active = well fitted inhibition curve with a large enough effect, not every such curve was filed as active; inconclusive = small, poorly fitted or top-dose-only effect, or another doubt; inactive = no such curve, though single readings can be large or run the other way;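 also: plate controls were no enzyme wells and a reference inhibitor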
PLK1 PBD block – blocks phosphopeptide binding to human PLK1 polo-box domain; Plk1 PBD binding of FITC phosphopeptide, fluorescence polarization; 2.8% of 360,000 active; Potency, µM, inactives show max response, negative = inhibition, usual class: inhibitors; also: series mostly up to about 57 µM; nearly all actives have a fitted effect of over 65% in size
Target sequence (P53350 whole entry, looked up, the tested form may be a part): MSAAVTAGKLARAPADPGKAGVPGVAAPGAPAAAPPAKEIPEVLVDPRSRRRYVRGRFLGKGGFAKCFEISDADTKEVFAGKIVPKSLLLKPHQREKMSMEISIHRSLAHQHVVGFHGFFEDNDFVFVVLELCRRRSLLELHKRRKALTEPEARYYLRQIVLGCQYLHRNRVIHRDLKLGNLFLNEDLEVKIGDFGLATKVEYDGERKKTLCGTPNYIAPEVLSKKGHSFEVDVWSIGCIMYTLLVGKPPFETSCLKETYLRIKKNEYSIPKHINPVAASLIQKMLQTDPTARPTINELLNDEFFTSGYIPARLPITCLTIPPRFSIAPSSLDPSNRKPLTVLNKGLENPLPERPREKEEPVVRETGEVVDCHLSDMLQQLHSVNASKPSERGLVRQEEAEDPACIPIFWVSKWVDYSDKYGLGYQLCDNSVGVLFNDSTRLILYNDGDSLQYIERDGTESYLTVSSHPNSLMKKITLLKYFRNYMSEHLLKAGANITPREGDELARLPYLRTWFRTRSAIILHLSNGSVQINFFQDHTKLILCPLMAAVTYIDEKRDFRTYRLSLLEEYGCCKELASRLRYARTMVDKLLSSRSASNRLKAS
An asterisk follows results filed as active; ? = inconclusive; · = no result given; [ ] = remark or other dose. In the library only some 12% were active in any assay of this set; here they are far more common. Unless noted, calls follow the shape of the dose curve; as a rule, active = well fitted curve in the direction sought with a large enough effect; inconclusive = small, poorly fitted or top-dose-only effect, or another doubt; inactive = no such curve, though single readings can be large; an effect the other way counts as inactive or inconclusive. Unless noted, % is scaled to controls: 0 for no effect and ±100 for the full control effect; potency is read from the fitted curve at half-maximal effect.

SMILES | RORgamma inh | Gal4-VP16 FLuc | Sfp inh | ALDH1A1 block | PLK1 PBD block
CO[C@@H]1CN(C)C(=O)c2ccc(NS(=O)(=O)c3c(C)noc3C)cc2OC[C@@H](C)NC[C@@H]1C | · | · | · | · | 3.8%
COc1ccc(S(=O)(=O)N(C)C)cc1NC(=O)Cc1c[nH]c2ccccc12 | 8.8% | 2.6% | 10.5% | -17.4% | -2.2%
O=C(c1ccc(-c2ccccc2Cl)o1)N1CCCCCCC1 | · | · | · | · | -0.5%
CSCC[C@H](NC(=O)OC(C)(C)C)C(=O)N/N=C/c1cccc2cccnc12 | 7.08µM* | 15.8µM* | 9.2% | ? | -6.0%
COc1ccc(C(=O)C(=O)N2CCC(Cc3ccccc3)CC2)cc1OC | · | · | · | · | -7.0%
Nc1nonc1-n1nnc(C(=O)N/N=C/c2cccs2)c1CSc1ccccc1 | ? | 5.01µM* | 7.9% | · | -13.3%
CCOC(=O)Cn1c(=O)n(C2CCCC2)c(=O)c2ccccc21 | 18.0% | 2.0% | 6.2% | ? | -8.6%
CCC(=O)c1c[nH]c(C(=O)NCc2cccnc2)c1 | -21.0% | -4.2%[10 µM] | 13.3% | -2.3% | -12.6%
Cc1ccsc1C(=O)Nc1nccs1 | 11.2µM* | ? | 13.3% | · | -10.4%
O=C(CCl)N=c1sccn1Cc1ccc(Cl)cc1Cl | ? | ? | -0.3% | 28.2µM* | -18.1%
CCOC(=O)c1sc(N2C(=O)C(O)=C(C(=O)c3ccc(C)o3)C2c2cccc([N+](=O)[O-])c2)nc1C (stereo not drawn) | · | · | ? | · | 23.8µM*
N#CC1=C(N)Oc2c(oc(CO)cc2=O)C1c1ccsc1 (stereo not drawn) | -10.3% | -5.6% | 50.1µM* | 3.7% | -27.5%
COc1cccc(NC(=S)NC(=O)c2cncc(Br)c2)c1 | · | · | · | · | 0.0%
CNC(=S)N(CCc1c(C)[nH]c2ccc(Cl)cc12)Cc1cccs1 | ? | -2.8% | 15.5% | ? | ·
COc1ccccc1CNC(=O)COC(=O)c1cnc(C)cn1 | · | · | · | · | -4.4%
O=C(O)c1ccc(NS(=O)(=O)Cc2ccccc2)cc1 | · | · | · | -2.9%[13.5 µM] | ·
O=C(O)Cc1ccc(N2N=C(c3ccccc3)CC2=O)cc1 | · | · | · | · | -14.6%
COc1cccc(-c2cc(NCc3cccc(C)c3)ncn2)c1 | 24.8% | 16.9% | -9.7% | -7.4% | ·
O=C(CSc1nc2ncc(Cl)cc2[nH]1)N1CCC(Cc2ccccc2)CC1 | · | · | · | · | -9.1%
CC(C)CC1C(C#N)=C(N)SC(N)=C1C#N | 17.0% | 6.1% | ? | 3.55µM* | 25.1%
COc1ccc(C(=O)COC(=O)CCN2C(=O)C3C4CC(C(Br)C4Br)C3C2=O)cc1 (stereo not drawn) | 0.4% | 0.4% | 7.0% | -4.7% | -2.3%
CC1CC(C)CN(C(=O)c2ccc3c(=O)n(Cc4ccc5c(c4)OCO5)c(=S)[nH]c3c2)C1 (stereo not drawn) | 3.55µM* | 10µM* | 32.0% | 1.41µM* | 1.4%
CCOC(=O)c1n[nH]n(-c2cc(Cl)cc(Cl)c2)c1=O | -10.9% | -8.2% | 16.1% | 7.9% | -4.2%
COCCn1c(=S)[nH]c2cc(OC)c(OC)cc2c1=O | ? | ? | -21.0% | 31.6µM* | -12.1%
CC(C)C(=O)N1CCN(c2ccccc2NC(=S)NC(=O)c2cccs2)CC1 | 14.1µM* | ? | 2.4% | ? | -20.1%
SMILES | RORgamma inh | Gal4-VP16 FLuc | Sfp inh | ALDH1A1 block | PLK1 PBD block
CCOc1ccc(C(=O)N/N=C/c2cccc3cccnc23)cc1 | 0.708µM* | 2µM* | -7.6% | -3.5% | 1.1%
O=C(CCN1C(=O)c2ccccc2C1=O)Nc1ccc2c(c1)OCCO2 | -1.3% | -15.8% | -3.5% | ? | -9.1%
Cc1cc(C)c(C(=O)/C=C/c2cccc3ccccc23)c(=O)[nH]1 | ? | 12.6µM* | -7.8% | 9.3% | -10.3%
CC(C)c1ccc(NC(=O)CCCN2C(=S)NC(C)(C)CC2C)cc1 (stereo not drawn) | 22.9% | -3.1% | 10.8% | 5.01µM* | -1.2%
CCOC(=O)Cn1nnnc1CN(Cc1cccs1)Cc1cc2cc(C)cc(C)c2[nH]c1=O | -37.1% | 10.2% | 15.8µM* | ? | -4.4%
Cc1ccc(C(=O)OCn2ncc(Cl)c(Cl)c2=O)cc1 | 24.6% | -12.3% | ? | 1.41µM* | ?
CN1CCN(c2ccc(Nc3c4ccccc4nc4ccccc34)cc2)CC1 | -44.0% | 10µM* | 14.2% | · | ·
C[C@@H]1CN([C@H](C)CO)C(=O)CCCn2cc(nn2)CO[C@H]1CN(C)C(=O)c1ccc2ccn(C)c2c1 | · | · | · | · | -8.3%
CCN(CC)CCCC(C)NC(=O)c1ccc(Cc2nc3ccccc3[nH]2)cc1 (stereo not drawn) | · | · | · | -1.4% | ·
N#Cc1cc2c(nc1SCc1ccccc1)CCCCC2 | 11.0% | -0.4% | -14.1% | 8.0% | 3.77µM*
Cc1ccc(/C=C/C(=O)N2CC(=O)Nc3ccccc32)o1 | ? | 15.8µM* | 7.08µM* | 20µM* | -18.6%
COC(=O)CN1C(=O)C(O)(CC(=O)c2ccc(Br)cc2)c2ccccc21 (stereo not drawn) | 6.4% | 1.8% | 13.4% | 0.355µM* | -4.0%
CCCc1nc2c3ccccc3ccn2c1Cc1cccc(F)c1 | · | · | · | · | -1.4%
CCCCCCCCN1C(=O)[C@H](CC(=O)N2CCN(C(=O)c3ccco3)CC2)C[C@@]2(C(=O)OC)CC(C)(C)CC=C12 | · | · | · | · | -0.2%
NS(=O)(=O)c1ccc(CCNCc2cc(Br)ccc2OCc2ccccc2F)cc1 | -17.9% | 12.6µM* | 50.1µM* | -2.6% | -25.0%
O=C(Nc1ccc(S(=O)(=O)N2CCOCC2)cc1)c1ccc(S(=O)(=O)N2CCOCC2)cc1 | 10.1% | -8.2% | 3.7% | · | -6.7%
S=C(NCc1ccccc1)Nc1cccc2cnccc12 | -7.3% | ? | 56.2µM* | · | ?
NCCC[C@@H](CC(=O)N[C@@H]1CCCC[C@H]1C(=O)N[C@H](CC(=O)N[C@@H](CCC(=O)O)CC(=O)O)Cc1c[nH]c2ccccc12)NC(=O)C[C@H](Cc1c[nH]c2ccccc12)NC(=O)[C@@H]1CNCC[C@H]1N | 16.8% | 3.0% | -0.7% | -4.6% | ·
O=[N+]([O-])c1cc(CN2CCN(c3cccc(C(F)(F)F)c3)CC2)c2cccnc2c1O | 0.112µM* | ? | 10.0% | 17.8µM* | ?
COc1ccc(NC(=O)C(OC(=O)c2cnc(C)cn2)c2ccccc2)cc1Cl (stereo not drawn) | · | · | · | · | -6.4%
COc1ccc(Cl)cc1C(=O)NC(=S)Nc1nc(C)cc(C)n1 | · | · | · | · | -6.8%
CC(=NCc1ccco1)c1c(C)[nH]n(-c2nc3ccccc3s2)c1=O | ? | ? | 7.3% | 4.5% | -0.7%
COc1ncc2nc(-c3ccc(Cl)cc3)c(=O)n(CCC#N)c2n1 | -3.3% | -7.5% | ? | -2.7% | ·
CC(/C=C/c1ccccc1)=N\NC(=O)c1ccncc1 | 7.08µM* | 11.2µM* | -0.6% | -12.0% | -7.1%
N#C/C(=C\c1ccccc1)C(=O)NNS(=O)(=O)c1ccc(Br)cc1 | · | · | · | · | 21.2µM*
